Reference: article PMC7862700, “An all-to-all approach to the identification of sequence-specific readers for epigenetic DNA modifications on cytosine”

Experiments:
Assay in all cases: DAPPL (digital affinity profiling via proximity ligation, sequencing); 10 mM Tris-HCl pH 7.5, 50 mM NaCl, 1 mM DTT, 4% glycerol, room temperature, 30 min; GST-TFs on glutathione beads, 16-mer random dsDNA library, 0.1% formaldehyde crosslink after washing; high values mean tight binding
[1] = biological target: T1, FLI1 (Homo sapiens, UniProt Q01543 1-452); conditions: protein: recombinant; tags: N-terminal GST; dsDNA, one strand shown
T1 sequence: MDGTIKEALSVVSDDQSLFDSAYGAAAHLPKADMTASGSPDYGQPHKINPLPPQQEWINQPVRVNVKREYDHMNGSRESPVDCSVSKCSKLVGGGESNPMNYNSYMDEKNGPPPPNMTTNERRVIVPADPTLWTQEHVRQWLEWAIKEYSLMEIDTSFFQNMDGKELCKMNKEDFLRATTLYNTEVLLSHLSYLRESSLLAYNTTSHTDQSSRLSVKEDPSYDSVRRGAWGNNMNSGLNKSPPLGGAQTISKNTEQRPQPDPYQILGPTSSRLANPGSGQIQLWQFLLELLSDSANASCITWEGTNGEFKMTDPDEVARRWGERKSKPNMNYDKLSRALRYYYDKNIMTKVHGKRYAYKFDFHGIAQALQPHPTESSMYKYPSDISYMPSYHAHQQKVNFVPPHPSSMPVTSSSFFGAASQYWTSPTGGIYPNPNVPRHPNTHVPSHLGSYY
Outline: (§1)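 Binding signal is defined as a hexamer's read frequency for one factor over its frequency for the tag-only sample. To obtain reads, GST-fused human transcription factors were expressed in yeast, captured on glutathione beads, barcoded with DNA and pooled with that sample. Pools met 200 nmole of a 16-mer random double-stranded DNA library in Tris/NaCl/DTT/glycerol buffer for 30 min at room temperature before washing, 0.1% formaldehyde crosslinking, proximity ligation (BsaI/T4 ligase, 1 h, 37 °C), PCR and Illumina NextSeq500 sequencing.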

[2] = biological target: T2, ELK1 (Homo sapiens, UniProt P19419 1-428); conditions: protein: recombinant; tags: N-terminal GST; dsDNA, one strand shown
T2 sequence: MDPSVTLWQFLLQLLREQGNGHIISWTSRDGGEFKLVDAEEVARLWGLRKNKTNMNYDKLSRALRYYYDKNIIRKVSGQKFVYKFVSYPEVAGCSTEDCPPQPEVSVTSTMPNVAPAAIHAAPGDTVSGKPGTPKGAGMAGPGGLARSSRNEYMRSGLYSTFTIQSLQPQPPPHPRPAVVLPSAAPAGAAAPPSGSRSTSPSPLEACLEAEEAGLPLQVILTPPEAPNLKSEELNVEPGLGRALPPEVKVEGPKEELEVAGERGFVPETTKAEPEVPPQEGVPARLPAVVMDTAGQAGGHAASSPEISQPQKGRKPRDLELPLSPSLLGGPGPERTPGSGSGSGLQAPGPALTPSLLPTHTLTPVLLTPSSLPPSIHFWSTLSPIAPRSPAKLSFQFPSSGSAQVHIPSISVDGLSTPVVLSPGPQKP
Outline: as §1

[3] = biological target: T3, GABPA (Homo sapiens, UniProt Q06546 1-454); conditions: protein: recombinant; tags: N-terminal GST; dsDNA, one strand shown
T3 sequence: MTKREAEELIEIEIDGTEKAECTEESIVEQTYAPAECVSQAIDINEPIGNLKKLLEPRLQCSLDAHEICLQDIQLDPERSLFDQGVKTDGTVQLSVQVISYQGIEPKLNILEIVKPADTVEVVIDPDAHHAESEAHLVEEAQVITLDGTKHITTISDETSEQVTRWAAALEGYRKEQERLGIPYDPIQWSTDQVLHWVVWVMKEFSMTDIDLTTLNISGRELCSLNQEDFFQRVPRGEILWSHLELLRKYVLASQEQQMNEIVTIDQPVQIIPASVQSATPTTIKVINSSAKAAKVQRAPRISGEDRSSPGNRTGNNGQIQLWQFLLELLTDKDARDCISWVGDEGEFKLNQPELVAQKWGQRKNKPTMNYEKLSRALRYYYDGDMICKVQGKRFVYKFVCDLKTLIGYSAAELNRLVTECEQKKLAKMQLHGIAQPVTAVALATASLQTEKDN
Outline: as §1

[4] = biological target: T4, ERG (Homo sapiens, UniProt P11308 1-479); conditions: protein: recombinant; tags: N-terminal GST; dsDNA, one strand shown
T4 sequence: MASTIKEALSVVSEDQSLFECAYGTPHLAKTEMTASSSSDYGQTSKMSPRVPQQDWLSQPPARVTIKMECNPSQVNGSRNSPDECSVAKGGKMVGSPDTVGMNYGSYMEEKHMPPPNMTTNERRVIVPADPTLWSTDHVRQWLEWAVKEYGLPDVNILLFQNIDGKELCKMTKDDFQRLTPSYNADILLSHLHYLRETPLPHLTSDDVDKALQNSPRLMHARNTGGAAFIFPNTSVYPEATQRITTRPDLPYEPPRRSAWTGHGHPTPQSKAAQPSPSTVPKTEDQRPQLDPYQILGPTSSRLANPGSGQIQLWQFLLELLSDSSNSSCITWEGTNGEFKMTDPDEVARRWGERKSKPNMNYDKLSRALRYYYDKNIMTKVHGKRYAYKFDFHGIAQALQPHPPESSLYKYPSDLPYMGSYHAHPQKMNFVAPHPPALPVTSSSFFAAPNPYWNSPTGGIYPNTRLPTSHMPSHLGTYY
Outline: as §1

[5] = biological target: ELF1 (Homo sapiens, UniProt P32519 1-619); conditions: protein: recombinant; tags: N-terminal GST; dsDNA, one strand shown
Outline: as §1

[6] = biological target: T5, EHF (Homo sapiens, UniProt Q9NZC4 1-300); conditions: protein: recombinant; tags: N-terminal GST; dsDNA, one strand shown
T5 sequence: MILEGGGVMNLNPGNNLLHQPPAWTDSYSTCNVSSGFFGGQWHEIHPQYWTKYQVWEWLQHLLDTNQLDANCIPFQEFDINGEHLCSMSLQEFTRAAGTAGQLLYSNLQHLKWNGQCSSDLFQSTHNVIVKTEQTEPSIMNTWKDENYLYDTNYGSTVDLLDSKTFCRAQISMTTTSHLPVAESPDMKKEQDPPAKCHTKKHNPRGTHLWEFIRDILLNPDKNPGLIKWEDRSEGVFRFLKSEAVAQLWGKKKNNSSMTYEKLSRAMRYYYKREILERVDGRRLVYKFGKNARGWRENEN
Outline: as §1

[7] = biological target: SPI1 (Homo sapiens, UniProt P17947 1-270); conditions: protein: recombinant; tags: N-terminal GST; dsDNA, one strand shown
Outline: as §1

[8] = biological target: SPIB (Homo sapiens, UniProt Q01892 1-262); conditions: protein: recombinant; tags: N-terminal GST; dsDNA, one strand shown
Outline: as §1

[9] = biological target: T6, ELK3 (Homo sapiens, UniProt P41970 1-407); conditions: protein: recombinant; tags: N-terminal GST; dsDNA, one strand shown
T6 sequence: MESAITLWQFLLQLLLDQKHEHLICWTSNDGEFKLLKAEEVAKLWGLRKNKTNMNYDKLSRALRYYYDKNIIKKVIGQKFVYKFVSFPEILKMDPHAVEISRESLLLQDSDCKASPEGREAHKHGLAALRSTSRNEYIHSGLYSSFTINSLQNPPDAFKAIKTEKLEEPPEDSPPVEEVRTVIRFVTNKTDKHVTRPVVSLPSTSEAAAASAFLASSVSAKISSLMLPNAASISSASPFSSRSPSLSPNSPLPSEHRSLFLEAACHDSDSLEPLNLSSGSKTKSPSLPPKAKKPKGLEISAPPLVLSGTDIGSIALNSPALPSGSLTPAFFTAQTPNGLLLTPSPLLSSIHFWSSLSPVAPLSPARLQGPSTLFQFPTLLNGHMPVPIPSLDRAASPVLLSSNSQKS
Outline: as §1

[10] = biological target: T7, FEV (Homo sapiens, UniProt Q99581 1-238); conditions: protein: recombinant; tags: N-terminal GST; dsDNA, one strand shown
T7 sequence: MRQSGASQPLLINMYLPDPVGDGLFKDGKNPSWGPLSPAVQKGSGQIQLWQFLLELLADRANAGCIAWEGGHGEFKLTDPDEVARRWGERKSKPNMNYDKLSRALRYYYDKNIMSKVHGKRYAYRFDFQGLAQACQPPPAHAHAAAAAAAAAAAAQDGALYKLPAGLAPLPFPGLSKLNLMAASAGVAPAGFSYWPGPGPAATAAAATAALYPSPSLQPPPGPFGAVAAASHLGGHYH
Outline: as §1

[11] = biological target: ETV5 (Homo sapiens, UniProt P41161 1-510); conditions: protein: recombinant; tags: N-terminal GST; dsDNA, one strand shown
Outline: as §1

[12] = biological target: HSF1 (Homo sapiens, UniProt Q00613 1-529); conditions: protein: recombinant; tags: N-terminal GST; chain copies: 3; dsDNA, one strand shown
Outline: as §1

[13] = biological target: T8, SPIC (Homo sapiens, UniProt Q8N5J4 1-248); conditions: protein: recombinant; tags: N-terminal GST; dsDNA, one strand shown
T8 sequence: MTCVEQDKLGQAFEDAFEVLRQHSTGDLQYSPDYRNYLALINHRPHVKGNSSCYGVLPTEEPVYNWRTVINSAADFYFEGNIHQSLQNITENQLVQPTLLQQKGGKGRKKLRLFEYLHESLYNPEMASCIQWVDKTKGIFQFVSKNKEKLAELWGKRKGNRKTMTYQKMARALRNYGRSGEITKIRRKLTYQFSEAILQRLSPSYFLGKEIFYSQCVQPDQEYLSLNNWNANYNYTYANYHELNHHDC
Outline: as §1

[14] = biological target: ELF4 (Homo sapiens, UniProt Q99607 1-663); conditions: protein: recombinant; tags: N-terminal GST; dsDNA, one strand shown
Outline: as §1

[15] = biological target: T9, ELK4 (Homo sapiens, UniProt P28324-2 1-405); conditions: protein: recombinant; tags: N-terminal GST; dsDNA, one strand shown
T9 sequence: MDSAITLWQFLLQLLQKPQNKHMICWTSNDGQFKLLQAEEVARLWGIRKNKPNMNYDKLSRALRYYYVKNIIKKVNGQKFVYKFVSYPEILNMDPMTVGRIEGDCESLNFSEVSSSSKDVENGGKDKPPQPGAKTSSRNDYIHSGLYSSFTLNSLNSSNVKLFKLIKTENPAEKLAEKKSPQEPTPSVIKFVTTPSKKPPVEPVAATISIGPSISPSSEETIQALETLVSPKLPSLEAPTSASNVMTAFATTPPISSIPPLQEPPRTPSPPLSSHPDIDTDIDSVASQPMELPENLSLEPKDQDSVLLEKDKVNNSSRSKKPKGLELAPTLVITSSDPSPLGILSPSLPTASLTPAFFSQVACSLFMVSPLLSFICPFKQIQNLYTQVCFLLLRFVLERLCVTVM
Outline: as §1

[16] = biological target: T10, ETV2 (Homo sapiens, UniProt O00321 1-342); conditions: protein: recombinant; tags: N-terminal GST; dsDNA, one strand shown
T10 sequence: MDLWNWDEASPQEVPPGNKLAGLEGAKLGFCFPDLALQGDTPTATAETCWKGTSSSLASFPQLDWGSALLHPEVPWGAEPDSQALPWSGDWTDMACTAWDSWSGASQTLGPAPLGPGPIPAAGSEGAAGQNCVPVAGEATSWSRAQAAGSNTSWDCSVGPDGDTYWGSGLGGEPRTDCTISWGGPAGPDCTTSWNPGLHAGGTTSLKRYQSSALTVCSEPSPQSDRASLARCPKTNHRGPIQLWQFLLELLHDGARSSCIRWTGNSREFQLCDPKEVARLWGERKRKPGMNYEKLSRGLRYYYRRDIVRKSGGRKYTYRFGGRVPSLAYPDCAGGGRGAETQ
Outline: as §1

[17] = biological target: T11, ELF3 (Homo sapiens, UniProt P78545 1-371); conditions: protein: recombinant; tags: N-terminal GST; dsDNA, one strand shown
T11 sequence: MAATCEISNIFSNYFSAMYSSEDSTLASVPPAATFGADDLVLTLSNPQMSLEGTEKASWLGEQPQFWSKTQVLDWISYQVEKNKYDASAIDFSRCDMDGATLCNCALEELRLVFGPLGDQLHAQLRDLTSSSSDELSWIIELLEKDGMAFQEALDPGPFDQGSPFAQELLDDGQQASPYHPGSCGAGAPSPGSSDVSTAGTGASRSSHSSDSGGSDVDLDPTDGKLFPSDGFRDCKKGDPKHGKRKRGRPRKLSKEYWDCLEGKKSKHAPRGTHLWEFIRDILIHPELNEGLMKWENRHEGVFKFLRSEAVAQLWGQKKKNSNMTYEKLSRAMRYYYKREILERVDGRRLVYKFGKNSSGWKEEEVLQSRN
Outline: as §1

[18] = biological target: CRX (Homo sapiens, UniProt O43186 1-299); conditions: protein: recombinant; tags: N-terminal GST; dsDNA, one strand shown
Outline: as §1

[19] = biological target: ETV1 (Homo sapiens, UniProt P50549 1-477); conditions: protein: recombinant; tags: N-terminal GST; dsDNA, one strand shown
Outline: as §1

Sequence of CRX (O43186 whole entry): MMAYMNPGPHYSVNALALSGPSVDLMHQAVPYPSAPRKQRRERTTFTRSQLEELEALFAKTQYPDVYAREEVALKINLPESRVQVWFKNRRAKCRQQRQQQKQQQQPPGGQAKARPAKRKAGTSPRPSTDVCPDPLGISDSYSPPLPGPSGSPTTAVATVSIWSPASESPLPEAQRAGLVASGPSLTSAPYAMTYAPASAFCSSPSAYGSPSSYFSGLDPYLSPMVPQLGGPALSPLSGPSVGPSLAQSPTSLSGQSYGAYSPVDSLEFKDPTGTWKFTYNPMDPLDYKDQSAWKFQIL
Sequence of SPIB (Q01892 whole entry): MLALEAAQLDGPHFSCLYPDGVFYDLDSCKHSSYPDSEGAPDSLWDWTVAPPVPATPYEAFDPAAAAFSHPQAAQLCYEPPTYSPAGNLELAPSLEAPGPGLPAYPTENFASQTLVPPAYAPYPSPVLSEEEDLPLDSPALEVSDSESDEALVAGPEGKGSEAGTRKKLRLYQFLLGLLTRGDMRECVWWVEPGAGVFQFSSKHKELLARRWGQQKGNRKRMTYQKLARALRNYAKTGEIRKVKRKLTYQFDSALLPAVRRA
Sequence of ETV5 (P41161 whole entry): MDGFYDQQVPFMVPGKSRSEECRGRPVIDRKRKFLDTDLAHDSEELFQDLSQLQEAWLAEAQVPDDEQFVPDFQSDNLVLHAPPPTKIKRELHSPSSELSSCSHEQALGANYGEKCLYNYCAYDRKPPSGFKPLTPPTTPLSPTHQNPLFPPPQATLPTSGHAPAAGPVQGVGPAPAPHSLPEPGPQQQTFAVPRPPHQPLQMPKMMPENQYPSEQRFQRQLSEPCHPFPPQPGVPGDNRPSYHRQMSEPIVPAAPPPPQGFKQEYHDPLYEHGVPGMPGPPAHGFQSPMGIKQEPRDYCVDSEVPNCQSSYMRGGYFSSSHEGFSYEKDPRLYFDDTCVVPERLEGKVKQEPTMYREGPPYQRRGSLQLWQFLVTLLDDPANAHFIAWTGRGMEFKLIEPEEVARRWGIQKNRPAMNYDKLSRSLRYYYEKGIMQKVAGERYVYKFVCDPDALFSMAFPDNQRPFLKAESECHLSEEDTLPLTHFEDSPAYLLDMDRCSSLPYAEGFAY
Sequence of ELF4 (Q99607 whole entry): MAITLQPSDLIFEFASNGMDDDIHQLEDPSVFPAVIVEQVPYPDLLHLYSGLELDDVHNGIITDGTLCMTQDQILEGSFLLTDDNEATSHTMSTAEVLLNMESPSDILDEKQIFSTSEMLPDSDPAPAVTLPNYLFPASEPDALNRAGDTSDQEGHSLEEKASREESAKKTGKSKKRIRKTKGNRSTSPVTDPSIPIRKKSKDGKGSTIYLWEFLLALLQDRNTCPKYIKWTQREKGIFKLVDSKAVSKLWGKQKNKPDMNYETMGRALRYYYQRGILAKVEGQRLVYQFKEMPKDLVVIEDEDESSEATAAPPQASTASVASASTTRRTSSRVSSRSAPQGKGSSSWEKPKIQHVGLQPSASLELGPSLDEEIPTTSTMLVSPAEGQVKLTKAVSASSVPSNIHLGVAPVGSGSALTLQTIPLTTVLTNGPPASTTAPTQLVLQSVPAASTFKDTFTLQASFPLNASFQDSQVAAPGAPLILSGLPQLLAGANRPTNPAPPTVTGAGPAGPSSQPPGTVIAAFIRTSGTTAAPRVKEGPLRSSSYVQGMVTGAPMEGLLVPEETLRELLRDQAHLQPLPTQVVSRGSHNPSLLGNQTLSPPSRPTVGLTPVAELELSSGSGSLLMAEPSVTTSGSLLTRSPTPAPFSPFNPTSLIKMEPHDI
Sequence of HSF1 (Q00613 whole entry): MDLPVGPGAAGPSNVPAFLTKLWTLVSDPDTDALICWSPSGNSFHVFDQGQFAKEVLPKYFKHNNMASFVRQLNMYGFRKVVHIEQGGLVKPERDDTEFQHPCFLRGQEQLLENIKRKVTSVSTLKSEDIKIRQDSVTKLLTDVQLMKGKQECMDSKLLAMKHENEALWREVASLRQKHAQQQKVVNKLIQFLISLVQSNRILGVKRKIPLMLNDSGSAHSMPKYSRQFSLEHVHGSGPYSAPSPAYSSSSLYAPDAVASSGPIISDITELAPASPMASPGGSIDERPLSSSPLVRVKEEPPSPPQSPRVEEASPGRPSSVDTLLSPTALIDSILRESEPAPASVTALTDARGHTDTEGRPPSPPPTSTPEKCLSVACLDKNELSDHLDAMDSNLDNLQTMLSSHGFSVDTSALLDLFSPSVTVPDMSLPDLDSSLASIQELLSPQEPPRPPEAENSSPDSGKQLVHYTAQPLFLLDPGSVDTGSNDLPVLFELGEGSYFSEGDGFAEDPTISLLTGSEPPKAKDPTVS
Sequence of ELF1 (P32519 whole entry): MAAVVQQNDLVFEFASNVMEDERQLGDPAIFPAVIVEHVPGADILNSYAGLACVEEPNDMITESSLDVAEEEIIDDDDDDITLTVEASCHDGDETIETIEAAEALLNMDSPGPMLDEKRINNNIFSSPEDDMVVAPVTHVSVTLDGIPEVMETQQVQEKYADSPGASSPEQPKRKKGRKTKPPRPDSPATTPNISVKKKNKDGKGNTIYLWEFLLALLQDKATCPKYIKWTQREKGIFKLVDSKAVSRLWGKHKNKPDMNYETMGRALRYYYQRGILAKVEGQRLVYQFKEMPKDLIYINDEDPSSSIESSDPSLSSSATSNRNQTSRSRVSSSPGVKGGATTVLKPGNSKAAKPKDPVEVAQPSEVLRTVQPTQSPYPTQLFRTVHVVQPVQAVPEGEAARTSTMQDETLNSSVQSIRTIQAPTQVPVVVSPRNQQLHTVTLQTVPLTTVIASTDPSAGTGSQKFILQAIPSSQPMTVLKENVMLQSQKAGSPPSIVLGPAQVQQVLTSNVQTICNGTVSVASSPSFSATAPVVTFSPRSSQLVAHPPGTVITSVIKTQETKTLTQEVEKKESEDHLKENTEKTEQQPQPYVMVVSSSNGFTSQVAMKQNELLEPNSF
Sequence of ETV1 (P50549 whole entry): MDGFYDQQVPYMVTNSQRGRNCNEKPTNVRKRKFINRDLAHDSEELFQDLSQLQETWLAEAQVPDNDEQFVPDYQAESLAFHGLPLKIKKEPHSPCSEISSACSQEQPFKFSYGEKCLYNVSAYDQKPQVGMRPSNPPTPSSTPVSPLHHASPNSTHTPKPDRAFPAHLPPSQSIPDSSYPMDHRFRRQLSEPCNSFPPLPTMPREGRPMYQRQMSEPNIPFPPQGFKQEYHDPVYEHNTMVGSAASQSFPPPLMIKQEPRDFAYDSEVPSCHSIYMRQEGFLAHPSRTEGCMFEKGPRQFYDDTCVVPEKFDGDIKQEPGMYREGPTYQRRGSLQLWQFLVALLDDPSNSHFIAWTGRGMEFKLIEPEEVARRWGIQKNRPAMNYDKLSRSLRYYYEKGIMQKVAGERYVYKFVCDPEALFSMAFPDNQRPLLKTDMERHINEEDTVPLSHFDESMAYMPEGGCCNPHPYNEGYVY

CTCCGA
binding signal [1]: 1.35 fold enrichment (6-mer frequency, TF over GST control) | binding signal [2]: 1.42 fold enrichment (6-mer frequency, TF over GST control) | binding signal [3]: 1.45 fold enrichment (6-mer frequency, TF over GST control) | binding signal [4]: 1.34 fold enrichment (6-mer frequency, TF over GST control) | binding signal [5]: 1.37 fold enrichment (6-mer frequency, TF over GST control) | binding signal [6]: 1.39 fold enrichment (6-mer frequency, TF over GST control) | binding signal [7]: 1.44 fold enrichment (6-mer frequency, TF over GST control) | binding signal [8]: 1.52 fold enrichment (6-mer frequency, TF over GST control) | binding signal [9]: 1.33 fold enrichment (6-mer frequency, TF over GST control) | binding signal [10]: 1.4 fold enrichment (6-mer frequency, TF over GST control) | binding signal [11]: 1.3 fold enrichment (6-mer frequency, TF over GST control) | binding signal [12]: 1.49 fold enrichment (6-mer frequency, TF over GST control) | binding signal [13]: 1.51 fold enrichment (6-mer frequency, TF over GST control) | binding signal [14]: 1.41 fold enrichment (6-mer frequency, TF over GST control) | binding signal [15]: 1.36 fold enrichment (6-mer frequency, TF over GST control) | binding signal [16]: 1.19 fold enrichment (6-mer frequency, TF over GST control) | binding signal [17]: 1.2 fold enrichment (6-mer frequency, TF over GST control) | binding signal [18]: 1.3 fold enrichment (6-mer frequency, TF over GST control) | binding signal [19]: 1.24 fold enrichment (6-mer frequency, TF over GST control)
